Compound activity deposited in PubChem BioAssay by The Scripps Research Institute Molecular Screening Center.
Only some compounds are listed: those with a hit (about 2.4% of all), similar ones and a draw of the others.
CHO-K1 Ca ag = counter-screen for M1 agonists: effect in parental CHO-K1 cells; Fluo-8 calcium fluorescence; scaled to maximal ATP response, vehicle zero; 0.48% of 360,000 active; activation, % at 3 µM; in the data active = activation above about 15%;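 also: untransfected CHO-K1 host cells lacking M1 receptor as counterscreen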
CHO-K1 Ca PAM = nonselective calcium activators in parental CHO-K1 cells, primary screen, counter-screen for M1 PAM project, cell-based, Fluo-8 calcium fluorescence, full deck, 1536-well. ATP EC20; 0% at ATP EC20, 100% at ATP max. activation, % at 3 µM. 0.02% of 360,000 active. AID 602247, 2012;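 active = activation above the run cutoff, the mean activation of all test compounds plus 3 SD, cut at about 40% in these data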;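 also: peak over basal fluorescence ratio in a 140 s read after ATP addition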
M1 antag = human M1 muscarinic receptor antagonists, primary screen, CHO-K1 cells, Fluo-8 calcium fluorescence, 1536-well | 1.3% of 360,000 active | CHO-K1 hM1, ACh EC80 antagonist | AID 588852, 2011 | inhibition, % at 3 µM;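 active = percent inhibition above its own plate's cutoff, namely the mean of that plate's compound wells plus 3 SD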;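 also: peak over basal fluorescence ratio during 140 s after agonist addition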
Target sequence (P11229 whole entry, looked up): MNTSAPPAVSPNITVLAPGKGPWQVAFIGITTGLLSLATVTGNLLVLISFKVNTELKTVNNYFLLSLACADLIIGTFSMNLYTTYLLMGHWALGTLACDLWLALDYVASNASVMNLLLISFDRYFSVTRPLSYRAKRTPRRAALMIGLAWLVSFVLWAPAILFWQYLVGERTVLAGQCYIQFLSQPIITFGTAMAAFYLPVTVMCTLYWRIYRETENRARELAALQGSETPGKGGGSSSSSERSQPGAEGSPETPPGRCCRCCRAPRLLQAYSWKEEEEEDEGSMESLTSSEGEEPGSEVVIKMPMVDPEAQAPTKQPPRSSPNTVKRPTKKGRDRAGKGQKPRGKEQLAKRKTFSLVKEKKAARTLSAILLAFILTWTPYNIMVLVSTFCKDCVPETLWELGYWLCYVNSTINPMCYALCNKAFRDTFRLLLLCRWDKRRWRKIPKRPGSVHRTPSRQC
M1 ag = human M1 muscarinic receptor agonists, primary screen, Fluo-8 calcium fluorescence, CHO-K1 cells, HTS. Muscarinic acetylcholine receptor M1 (Homo sapiens), P11229. CHO-K1 hM1, agonist mode; 0% DMSO, 100% acetylcholine EC100. activation, % at 3 µM. 0.33% of 360,000 active;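 active = activation above the run's mean compound activation plus 3 SD, cut at about 16% in these data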;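 also: peak over basal fluorescence ratio within a 140 s kinetic read after compound addition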
CHO-K1 Ca antag = M1 antagonist counterscreen hit in parental CHO-K1 cells. 0.6% of 360,000 active. inhibition, % at 3 µM. ATP-induced calcium, Fluo-8 fluorescence;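 active = inhibition above a per-plate cutoff, the plate's mean sample inhibition plus 3 SD, cut at about 24% in these data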
M1 PAM = human M1 muscarinic receptor positive allosteric modulators, primary screen, CHO-K1 cells, Fluo-8 calcium fluorescence, 1536-well; Muscarinic acetylcholine receptor M1 (Homo sapiens), P11229; 0.088% of 360,000 active; activation, % at 3 µM; CHO-K1 hM1, ACh EC20; 0% = ACh EC20, 100% = maximal ACh; in the data active = activation above about 19%, passing the limit was not always enough
A number is an active result.

For CN(C)S(=O)(=O)c1cc(NC(=O)COC(=O)CC2Sc3ccccc3NC2=O)ccc1Cl (configuration not stated) the results were CHO-K1 Ca ag inactive, CHO-K1 Ca PAM inactive, M1 antag inactive, M1 ag inactive, CHO-K1 Ca antag inactive and M1 PAM inactive.
COc1ccc(N(C(=O)C(C)C)S(=O)(=O)c2ccc3ccccc3c2)cc1 was read as CHO-K1 Ca ag inactive, CHO-K1 Ca PAM inactive, M1 antag inactive, M1 ag inactive, CHO-K1 Ca antag inactive and M1 PAM inactive.
COc1ccc(/C=C/CN2CCCC(CCC(=O)NCc3ccc(F)c(F)c3)C2)cc1 (configuration not stated) was read as CHO-K1 Ca ag inactive, CHO-K1 Ca PAM inactive, M1 antag 84, M1 ag inactive, CHO-K1 Ca antag inactive and M1 PAM inactive.
Screening Cc1cccc(C(C)(C)C)c1OCCCCN1CCCC1 returned CHO-K1 Ca ag inactive, CHO-K1 Ca PAM inactive, M1 antag inactive, M1 ag 16.0, CHO-K1 Ca antag inactive and M1 PAM inactive.
CCN(CC)CCN1c2ccccc2Sc2ccccc21 was read as CHO-K1 Ca ag inactive, CHO-K1 Ca PAM inactive, M1 antag 100, M1 ag inactive, CHO-K1 Ca antag inactive and M1 PAM inactive.
Cc1cccc(NC(=S)N2CCC(NC(=O)c3cccc(F)c3)CC2)c1 was read as CHO-K1 Ca ag inactive, CHO-K1 Ca PAM inactive, M1 antag inactive, M1 ag inactive, CHO-K1 Ca antag inactive and M1 PAM inactive.
CCN(CC)S(=O)(=O)c1cc(NC(=O)CNc2cccc(S(=O)(=O)N3CCCC3)c2)ccc1C was read as CHO-K1 Ca ag inactive, CHO-K1 Ca PAM inactive, M1 antag 29, M1 ag inactive, CHO-K1 Ca antag inactive and M1 PAM inactive.
`CCOC(=O)C1CCCN(CC(=O)N(C)c2c(N)n(Cc3ccccc3)c(=O)[nH]c2=O)C1` (configuration not stated) gave CHO-K1 Ca ag inactive, CHO-K1 Ca PAM inactive, M1 antag inactive, M1 ag inactive, CHO-K1 Ca antag inactive and M1 PAM inactive.
`O=c1cc(O)c2c(=O)n(C3CCCCC3)c3ccccc3c2o1` gave CHO-K1 Ca ag inactive, CHO-K1 Ca PAM inactive, M1 antag inactive, M1 ag inactive, CHO-K1 Ca antag inactive and M1 PAM inactive.
`O=C(CN1CCCC1)NN=C(c1ccccc1)c1ccccc1` gave CHO-K1 Ca ag inactive, CHO-K1 Ca PAM inactive, M1 antag 63.6, M1 ag inactive, CHO-K1 Ca antag inactive and M1 PAM inactive.
CCC[C@@H](CN1CCC[C@H]1CN1C(N)=NC[C@H]1CC(C)C)N1C[C@@H]([C@H](C)CC)N(CCCC2CCCC2)C1=N was read as CHO-K1 Ca ag inactive, CHO-K1 Ca PAM inactive, M1 antag 59, M1 ag inactive, CHO-K1 Ca antag inactive and M1 PAM inactive.
`CC(=O)OCCCN(C)CC/C=C1/c2ccccc2CSc2ccccc21` gave CHO-K1 Ca ag inactive, CHO-K1 Ca PAM inactive, M1 antag 74, M1 ag inactive, CHO-K1 Ca antag inactive and M1 PAM inactive.
Screening CC(C)(C)c1ccc(C(=O)NCC(=O)OCC(=O)c2ccc3c(c2)-c2ccccc2C3)cc1 returned CHO-K1 Ca ag inactive, CHO-K1 Ca PAM inactive, M1 antag inactive, M1 ag inactive, CHO-K1 Ca antag inactive and M1 PAM inactive.
Screening CCOC(=O)c1[nH]c2ccc(C)cc2c1N returned CHO-K1 Ca ag inactive, CHO-K1 Ca PAM inactive, M1 antag inactive, M1 ag inactive, CHO-K1 Ca antag inactive and M1 PAM inactive.
`N#CC1=C(N)Oc2cc(N)ccc2C1c1cccc(F)c1` (configuration not stated) gave CHO-K1 Ca ag inactive, CHO-K1 Ca PAM inactive, M1 antag inactive, M1 ag inactive, CHO-K1 Ca antag inactive and M1 PAM inactive.
Screening Cn1nc(CC(=O)Nc2ccc3c(c2)OCCO3)c2ccccc2c1=O returned CHO-K1 Ca ag inactive, CHO-K1 Ca PAM inactive, M1 antag 31, M1 ag inactive, CHO-K1 Ca antag 27 and M1 PAM inactive.
